SMILES strings stand for the structures.

The target of the assay is C-X-C chemokine receptor type 5 (Homo sapiens) (UniProt P32302). Description: antagonism of CXCR6 versus CXCR5 signaling – cell-based, CHO-K1 PathHunter beta-arrestin, luminescence, set 4, selectivity assay for CXCR6 antagonist project, profiling panel (AID 651919). To be noted: run 1, at 79 µM (top of the series).
With `COc1ccc(C(=O)NC2CC3CCCC(C2)N3CC(=O)Nc2ccccc2)cc1OC` (centres undefined), the inhibition was determined as 16.5%. With `COc1ccc(C(=O)NC2CC3CCCC(C2)N3CC(=O)Nc2ccc(C)cc2)cc1` (centres undefined), the inhibition is 22.2%. Next, `COc1cccc(C(=O)NC2CC3CCCC(C2)N3CC(=O)Nc2ccc(F)cc2)c1` (centres undefined): -4.11%. In the case of `COc1cccc(C(=O)NC2CC3CCCC(C2)N3CC(=O)Nc2ccc(C)cc2)c1` (centres undefined), the inhibition was determined as 44.1%.
